Reference: PubChem BioAssay (EPA / NIEHS)
Records with an inconclusive call do not appear. Activity calls are given as the source filed them. Rule for the calls, unless noted: active = hit-call score of the fitted dose curve at least 0.9, where 1 is the maximum; inactive = score below 0.9.

Tests used:
[1] = read-out: Interleukin-1 alpha (IL1a), IL1A (gene 3552); assay: BSK_BE3C_IL1a: BioMAP Diversity Plus: BE3C Assay for Interleukin-1 alpha (IL1a) Biomarker Activity (AID 2283016); conditions: primary human bronchial epithelial cells; actives raise or lower the signal
Method in brief: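 ELISA read-out of IL-1a from human lung bronchial epithelial primary cells, 24 h post-dose. Gain or loss of signal fitted relative to DMSO negative control.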

[2] = read-out: Monocyte Chemoattractant Protein-1 (MCP1), CCL2 (gene 6347); assay: BSK_3C_MCP1: BioMAP Diversity Plus: 3C Assay for Monocyte Chemoattractant Protein-1 (MCP1) Biomarker Activity (AID 2283017); conditions: primary human endothelial cells (HUVEC); actives raise or lower the signal
Method in brief: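 Primary human umbilical vein endothelial cells (3C system) were exposed to test chemical for 24 h, after which MCP-1 was quantified by ELISA. Activity was fitted bidirectionally against DMSO as negative control and baseline.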

[3] = read-out: Monocyte Chemoattractant Protein-1 (MCP1), CCL2 (gene 6347); assay: BSK_4H_MCP1: BioMAP Diversity Plus: 4H Assay for Monocyte Chemoattractant Protein-1 (MCP1) Biomarker Activity (AID 2283018); conditions: primary human endothelial cells (HUVEC); actives raise or lower the signal
Method in brief: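 HUVEC primary cells, 24 h post-dose, MCP-1 by ELISA. Gain or loss of signal fitted bidirectionally vs DMSO baseline. Cytotoxicity: SRB stain (0.1% after 10% TCA fixation), read 560 nm, parallel cultures.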

[4] = read-out: Human Leukocyte Antigen - DR isotype (HLADR), HLA-DRA (gene 3122); assay: BSK_3C_HLADR: BioMAP Diversity Plus: 3C Assay for Human Leukocyte Antigen - DR isotype (HLADR) Biomarker Activity (AID 2283019); conditions: primary human endothelial cells (HUVEC); actives raise or lower the signal;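 note: ELISA of cell-surface HLA-DR on HUVEC 24 h after dosing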
Method in brief: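 Primary human umbilical vein endothelial cells (3C system) were dosed with compound and cell-surface HLA-DR was quantified by ELISA at 24 h. Activity was fitted bidirectionally against DMSO as negative control and baseline.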

[5] = read-out: Interleukin-8 (IL8), CXCL8 (gene 3576); assay: BSK_3C_IL8: BioMAP Diversity Plus: 3C Assay for Interleukin-8 (IL8) Biomarker Activity (AID 2283020); conditions: primary human endothelial cells (HUVEC); actives raise or lower the signal
Method in brief: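 HUVEC, 3C stimulation; 24 h compound exposure; IL-8 read by ELISA; gain or loss of signal fitted relative to DMSO control.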

[6] = read-out: Monokine induced gamma interferon (MIG), CXCL9 (gene 4283); assay: BSK_3C_MIG: BioMAP Diversity Plus: 3C Assay for Monokine induced gamma interferon (MIG) Biomarker Activity (AID 2283021); conditions: primary human endothelial cells (HUVEC); actives raise or lower the signal
Method in brief: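 HUVEC, 3C system; 24 h chemical exposure; MIG by ELISA; bidirectional fit vs DMSO baseline.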

[7] = target: human Vitamin D Receptor (VDR), VDR (gene 7421) (UniProt P11473); assay: ATG_VDR_TRANS: Attagene TRANS-FACTORIAL HepG2 Assay for human Vitamin D Receptor (VDR) (AID 2283022; active = hit-call score of the fitted dose curve at least 0.9, where 1 is the maximum)
Method in brief: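 HepG2 cells were transiently transfected with multiple GAL4-UAS reporter units, so signal reflects exogenous chimeric receptor-Gal4 activity. After 24 h compound exposure, reporter mRNA was measured by RT-PCR, fluorescent labelling and capillary electrophoresis, fitted for gain of signal versus DMSO.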

[8] = BSK_3C_SRB: Viability Assessment in the BioMAP Diversity Plus: 3C Assay (AID 2283023); conditions: primary human endothelial cells (HUVEC);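 note: fitted both ways against DMSO so a hit may be signal rise or drop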
Method in brief: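 Primary human umbilical vein endothelial cells in the 3C system were read 24 h after compound dosing. Total protein was stained with 0.1% sulforhodamine B after 10% TCA fixation and read at 560 nm, with bidirectional fitting against DMSO as baseline.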

[9] = BSK_3C_Vis: BioMAP Diversity Plus: 3C Assay for Morphology Visualization (AID 2283025); conditions: primary human endothelial cells (HUVEC);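 note: fitted both ways so gain or loss versus DMSO counts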
Method in brief: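 HUVEC, 3C system; light microscopy of morphology at 24 h post-dose. Bidirectional fit vs DMSO baseline. Secondary readout, background-control function.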

[10] = read-out: Pselectin, SELP (gene 6403); assay: BSK_4H_Pselectin: BioMAP Diversity Plus: 4H Assay for Pselectin Biomarker Activity (AID 2283026); conditions: primary human endothelial cells (HUVEC); actives raise or lower the signal
Method in brief: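 HUVEC, 24 h chemical exposure; P-selectin read by ELISA. Bidirectional curve fit vs DMSO baseline; gain or loss of signal scored.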

[11] = BSK_4H_SRB: Viability Assessment in the BioMAP Diversity Plus: 4H Assay (AID 2283027); conditions: primary human endothelial cells (HUVEC);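 note: cells exposed to compound for 24 h before staining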
Method in brief: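 HUVEC, 24 h post-dose; 10% TCA fix, 0.1% SRB stain, A560 nm. Total protein = overt cytotoxicity, parallel to biomarker read. Bidirectional fit vs DMSO baseline.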

[12] = BSK_BE3C_SRB: Viability Assessment in the BioMAP Diversity Plus: BE3C Assay (AID 2283028); conditions: primary human bronchial epithelial cells
Method in brief: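 Human primary bronchial epithelial cells were exposed to test chemicals for 24 h. Total protein in parallel cultures was then measured by staining with 0.1% sulforhodamine B after 10% TCA fixation, with absorbance read at 560 nm. Activity was fitted bidirectionally against DMSO.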

[13] = read-out: Thrombomodulin, THBD (gene 7056); assay: BSK_3C_Thrombomodulin: BioMAP Diversity Plus: 3C Assay for Thrombomodulin Biomarker Activity (AID 2283029); conditions: primary human endothelial cells (HUVEC); actives raise or lower the signal
Method in brief: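 HUVEC, 3C conditions; compound 24 h; thrombomodulin by ELISA; bidirectional curve fit vs DMSO baseline; parallel SRB total-protein staining for cytotoxicity.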

[14] = read-out: Urokinase-type plasminogen activator receptor (uPAR), PLAUR (gene 5329); assay: BSK_4H_uPAR: BioMAP Diversity Plus: 4H Assay for Urokinase-type plasminogen activator receptor (uPAR) Biomarker Activity (AID 2283030); conditions: primary human endothelial cells (HUVEC); actives raise or lower the signal
Method in brief: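 Primary human umbilical vein endothelial cells were exposed to chemical for 24 h before cell-surface uPAR was quantified by ELISA. Activity was fitted bidirectionally against the DMSO negative control baseline.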

[15] = read-out: Vascular endothelial growth factor receptor 2 (Homo sapiens) (UniProt P35968); assay: BSK_4H_VEGFRII: BioMAP Diversity Plus: 4H Assay for Vascular endothelial growth factor receptor 2 (VEGFR2) Biomarker Activity (AID 2283031); conditions: primary human endothelial cells (HUVEC); actives raise or lower the signal
Method in brief: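 Primary human umbilical vein endothelial cells in the BioMAP 4H system were dosed with test chemical, and 24 h later VEGFRII was measured by ELISA. Activity was fitted bidirectionally against DMSO as negative control and baseline.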

[16] = read-out: Human Leukocyte Antigen - DR isotype (HLADR), HLA-DRA (gene 3122); assay: BSK_BE3C_HLADR: BioMAP Diversity Plus: BE3C Assay for Human Leukocyte Antigen - DR isotype (HLADR) Biomarker Activity (AID 2283032); conditions: primary human bronchial epithelial cells; actives raise or lower the signal
Method in brief: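 Primary human bronchial epithelial cells (BE3C); 24 h chemical exposure; HLA-DR by ELISA; bidirectional curve fit vs DMSO baseline.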

[17] = read-out: Interferon-gamma inducible Protein 10 (IP10), CXCL10 (gene 3627); assay: BSK_BE3C_IP10: BioMAP Diversity Plus: BE3C Assay for Interferon-gamma inducible Protein 10 (IP10) Biomarker Activity (AID 2283034); conditions: primary human bronchial epithelial cells; actives raise or lower the signal
Method in brief: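 ELISA readout of IP-10 in BE3C system: primary human bronchial epithelial cells, 24 h post-dosing; bidirectional curve fit vs DMSO baseline.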

[18] = read-out: Monokine induced gamma interferon (MIG), CXCL9 (gene 4283); assay: BSK_BE3C_MIG: BioMAP Diversity Plus: BE3C Assay for Monokine induced gamma interferon (MIG) Biomarker Activity (AID 2283035); conditions: primary human bronchial epithelial cells; actives raise or lower the signal;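 note: MIG protein measured by ELISA in BE3C cultures after 24 h of dosing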
Method in brief: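 Dose cells (human primary bronchial epithelial), incubate 24 h, quantify MIG by ELISA, then fit concentration–response in both directions relative to DMSO control.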

[19] = read-out: Vascular cell adhesion molecule 1 (VCAM1), VCAM1 (gene 7412); assay: BSK_4H_VCAM1: BioMAP Diversity Plus: 4H Assay for Vascular cell adhesion molecule 1 (VCAM1) Biomarker Activity (AID 2283033); conditions: primary human endothelial cells (HUVEC); actives raise or lower the signal;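 note: cell-surface VCAM-1 protein measured by ELISA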
Method in brief: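 HUVEC, 24 h post-dose; VCAM-1 by ELISA. Bidirectional curve fit vs DMSO baseline. Parallel SRB total-protein stain (0.1% SRB after 10% TCA fixation, 560 nm) for cytotoxicity.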

[20] = read-out: Matrix Metallopeptidase 1 (MMP1), MMP1 (gene 4312); assay: BSK_BE3C_MMP1: BioMAP Diversity Plus: BE3C Assay for Matrix Metallopeptidase 1 (MMP1) Biomarker Activity (AID 2283024); conditions: primary human bronchial epithelial cells; actives raise or lower the signal
Method in brief: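 ELISA read-out of MMP1 in human lung bronchial epithelial primary cultures, 24 h post-dose; bidirectional curve fit vs DMSO baseline, gain or loss of signal scored.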

Measured: AC50

human Vitamin D Receptor (VDR), VDR (gene 7421), sequence (P11473 whole entry, looked up, the tested form may be a part): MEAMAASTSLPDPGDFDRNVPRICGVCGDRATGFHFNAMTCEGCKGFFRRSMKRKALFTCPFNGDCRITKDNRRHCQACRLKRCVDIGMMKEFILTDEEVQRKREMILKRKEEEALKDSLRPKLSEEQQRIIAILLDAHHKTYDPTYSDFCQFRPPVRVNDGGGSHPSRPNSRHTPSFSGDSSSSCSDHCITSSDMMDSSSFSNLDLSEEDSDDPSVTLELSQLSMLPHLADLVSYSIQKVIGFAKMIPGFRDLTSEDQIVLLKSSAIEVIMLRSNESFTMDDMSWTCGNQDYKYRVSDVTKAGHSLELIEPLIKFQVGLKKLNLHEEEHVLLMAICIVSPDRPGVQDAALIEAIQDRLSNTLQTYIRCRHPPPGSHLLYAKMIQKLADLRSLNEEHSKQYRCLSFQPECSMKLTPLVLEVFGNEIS

C=CCCCCCCCCC(=O)O
not listed: [19] | [20]
inactive: all other assays above

CCOCCOCCOCCO
not listed: [20]
inactive: all other assays above

CC/C(=C\C(=N/O)C(N)=O)C(C)[N+](=O)[O-] (centres undefined)
active: [17] 29.8 µM
not listed: [20]
inactive: all other assays above

C1N2CN3CN1CN(C2)C3
not listed: [10] | [19]
inactive: all other assays above

COc1ccc(/C=C/S(=O)(=O)NC(=O)c2ccc(C)cc2Cl)cc1
not listed: [10]
inactive: all other assays above

C=CC(=C)CCC=C(C)C
not listed: [10] | [20]
inactive: all other assays above

CCNc1ccccc1
not listed: [19] | [20]
inactive: all other assays above
